Values joined by “and” are separate entries in the source; they are usually repeats but may differ in a detail not shown here. Equal values may be shown once. Records with an inconclusive call do not appear. A number with no mark means an inactive call. Active and inactive are the calls of the source. Calls follow the shape of the dose curve; as a rule, active = well fitted inhibition curve with a large enough effect; inconclusive = small, poorly fitted or top-dose-only effect; inactive = flat fitted curve, though single readings scatter.
Experiment: P-glycoprotein substrates identified in KB-8-5-11 adenocarcinoma cell line, qHTS therapeutic library screen (AID 1346987); also: nearly all actives have a fitted effect of over 65% in size; as to activity change, negative = cytotoxicity: series mostly up to about 44 µM
Outline: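 KB-8-5-11: colchicine-selected sub-line of KB-3-1 over-expressing P-gp; assay medium lacked colchicine. 72 h drug exposure at 37 degree C, CellTiter-Glo.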
% is scaled to controls: 0 for no effect and ±100 for the full control effect; potency is read from the fitted curve at half-maximal effect.

Compound	Potency	activity change, negative = cytotoxicity
CC1CC(=O)C2=C(CCC3(O)C(O)c4c(O)cccc4C(=O)C23O)C1 (stereo not drawn)	inactive	–
CC(C)(C)CCN1C[C@@H]2C(CNC(=O)c3cc(Cl)cc(Cl)c3)[C@@H]2C1 (stereo partly drawn)	inactive	–
CN1CCN(c2ccc(C(=O)Nc3n[nH]c4ccc(Cc5cc(F)cc(F)c5)cc34)c(NC3CCOCC3)c2)CC1	16.4 µM (active) and 13 µM (active)	–
CCS(=O)(=O)N1CCN(c2ccc(Nc3ncc(C(N)=O)c(NC4CC4)n3)cc2)CC1	7310 nM (active)	–
O=C1NC(=O)C(c2cn3c4c(cccc24)CCC3)C1c1c[nH]c2ccccc12 (stereo not drawn)	1300 nM (active)	–
COc1ccc(N(C)c2nc(C)nc3ccccc23)cc1	6.5 nM (active)	–
COc1cc(O)c2c(c1)C1=C[C@H](O)[C@@H](O)C[C@]1(C)OC2=O	inactive	–
CNS(=O)(=O)CC1CCC(N(C)c2ncnc3[nH]ccc23)CC1 (stereo not drawn)	inactive	–
Clc1cc2c(NC3CCCC3)nnc(-c3ccncc3)c2cc1Cl	inactive	–
COc1cc2ncnc(N3CCC(Oc4cnc5ccccc5n4)C3)c2cc1OC (stereo not drawn)	461 nM (active)	–
Cc1ccc(C(=O)N(CCCN)C(c2nc3cc(Cl)ccc3c(=O)n2Cc2ccccc2)C(C)C)cc1 (stereo not drawn)	517 nM (active)	–
CC(O)/C=C/C1OC(=O)CC1Nc1ccc(C(=O)O)cc1 (stereo not drawn)	inactive	–
CC(C)=CCC/C(C)=C/CC/C(C)=C/COC1OC(COC2OCC(OC3OCC(O)C(O)C3O)C(O)C2O)C(O)C(OC2OC(C)C(OC3OC(C)C(OC4OCC(OC5OC(C)C(O)C(O)C5O)C(O)C4O)C(O)C3O)C(O)C2O)C1O (stereo not drawn)	–	7.18% [at 9.29 µM]
